Where “and” joins values, the source holds several entries; their conditions need not be identical. Equal entries are not always repeated. Hit rate of the full screen: of about 16,000 compounds, about 2,600 (16%) were called active. Another 20% or so got no clear call; they are omitted. The call rests on the fitted dose curve; in most records, active means well fitted curve in the direction sought with a large enough effect; inconclusive means small, poorly fitted or top-dose-only effect, or effect the other way; inactive means no such curve, though single readings can be large or run the other way. These entries were drawn from the full list. More than one record can exist for a structure, and the calls need not agree.
target: Cytochrome P450 2D6 (Homo sapiens) (UniProt P10635); assay: Cytochrome panel assay with activity outcomes; details: recombinant CYP, pro-luciferin dealkylation, luminescence, p450-cyp2d6; series mostly up to 57.1 µM; activity, negative = inhibition: at the top concentration
On the % scale 0 is the no-effect control and ±100 the full control effect.

Chain of Cytochrome P450 2D6 (Homo sapiens) (P10635 whole entry, looked up): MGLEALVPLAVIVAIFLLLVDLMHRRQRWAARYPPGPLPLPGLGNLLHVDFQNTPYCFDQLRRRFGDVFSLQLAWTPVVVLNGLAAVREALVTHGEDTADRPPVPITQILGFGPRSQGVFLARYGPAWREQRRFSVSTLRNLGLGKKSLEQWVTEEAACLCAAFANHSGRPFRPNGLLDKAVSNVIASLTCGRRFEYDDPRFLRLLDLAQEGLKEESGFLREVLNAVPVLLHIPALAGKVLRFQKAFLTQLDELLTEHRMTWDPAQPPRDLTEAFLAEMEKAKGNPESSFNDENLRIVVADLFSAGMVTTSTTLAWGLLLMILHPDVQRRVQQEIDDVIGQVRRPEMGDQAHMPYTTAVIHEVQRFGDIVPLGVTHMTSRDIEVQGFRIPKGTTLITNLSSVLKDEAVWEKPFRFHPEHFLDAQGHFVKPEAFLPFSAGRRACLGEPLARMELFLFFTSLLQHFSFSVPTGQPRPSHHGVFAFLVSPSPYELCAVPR

Structure (SMILES) | activity, negative = inhibition | AC50
O=[N+]([O-])c1ccc(-c2cnc(SCc3ccccc3Cl)[nH]2)cc1 | – | 12.6 µM (active)
O=C(OCC(=O)c1cccs1)c1cccc(C(=O)OCC(=O)c2cccs2)n1 | – | 4.47 µM (active)
CCCCCCCCN1C(=O)N(C)C(N(O)C(=O)NC)C1(C)C (stereo unspecified) | -18.4% (inactive) | –
CCCC/C=C/C(NC(=O)c1ccc(-c2ccccc2)cc1)c1ccccc1 (stereo unspecified) | -4.24% (inactive) | –
COc1ccc(CCNC[C@H](O)c2ccc(O)cc2)cc1OC | 0.765% (inactive) | –
O=C(CCc1ccccc1)Nc1ncn[nH]1 | -0.385% (inactive) | –
CC(C)c1ccc(N2C(=O)CC(Sc3nc4ccccc4o3)C2=O)cc1 (stereo unspecified) | -3.25% (inactive) | –
COc1ccc(CCNC(=O)CC(NS(=O)(=O)c2ccc(NC(C)=O)cc2)C(C)C)cc1OC (stereo unspecified) | -8.43% (inactive) | –
CCOC(=O)c1ccc(N/C=C/C(=O)c2ccc(OC)cc2)cc1 | -2.63% (inactive) | –
COc1ccc(CNc2nc3ccccc3n2Cc2ccccc2)cc1OC | – | 0.794 µM (active)
COc1ccccc1CNc1ccnc(-c2ccc3c(c2)OCO3)n1 | – | 0.794 µM (active)
CCCCNC(=O)CSc1nc2ccccc2c(=O)n1CCNC(C)=O | -0.301% (inactive) | –
CCSC(=N)N | – | inactive and 3.98 µM (active)
C#CCCCO/N=C1/[C@H]2O[C@@H]2[C@@H](O)[C@H]2[C@H]1CCn1c(=O)n([C@@H](CC)c3ccccc3)c(=O)n12 | -15.4% [at 11.4 µM] (inactive) | –
COC(=O)[C@@H]1CC[C@H](C)[C@@H](c2ccc(C)cc2)N1C(=O)c1ccc(/C=N\OC[C@@H](O)[C@H]2O[C@H]3OC(C)(C)O[C@H]3[C@@H]2O)cc1 | 3.7% [at 11.4 µM] (inactive) | –
COC(=O)[C@H](CCSC)NC(=O)NCc1ccccc1F | -3.07% (inactive) | –
COc1cccc(-c2cc(=O)c3ccccc3o2)c1N | – | 7.94 µM (active)
O=C(CSC1=NCCN1)Nc1ccccc1 | – | 1.58 µM (active)
O=C(c1cc(C(F)(F)F)cc(C(F)(F)F)c1)N1CCC2(CC1)CN(Cc1ccncc1)C2 | -19% (inactive) | –
c1ccc(NCCSc2nc3ccccc3s2)cc1 | 1.99% [at 11.4 µM] (inactive) | –
Cc1ccc(C(=O)NC(=S)Nc2ccc(S(=O)(=O)N3CCN(C)CC3)cc2)cc1 | -15.3% (inactive) | –
CSC(=N)N | – | inactive and 50.1 nM (active)
Cc1cccc(N2CCN(CC(=O)Nc3ccc(-n4cnnn4)cc3)CC2)c1C | 11.1% (inactive) | –
Cc1ccc(NC(=O)C2CC(=O)n3c(nc4ccccc43)N2)cc1 (stereo unspecified) | 22.5% (inactive) | –

Structure (SMILES) | activity, negative = inhibition | AC50
COCC(=O)N1CCC2(CCCN(C(=O)Nc3ccccc3)C2)CC1 | 3.41% (inactive) | –
O=C(O)C[C@@H](C(=O)O)C1c2ccccc2-c2ccccc21 | 6.65% [at 11.4 µM] (inactive) | –
Cn1cc(-c2nc3cnc(N4CCOCC4)nc3n(C3CC3)c2=O)c2ccccc21 | 0.0209% (inactive) | –
CCN1CCN(CCCNC(=O)C(NC(=O)C2CCC(C)CC2)C(C)C)CC1 (stereo unspecified) | 2.19% (inactive) | –
Cc1cc(C)n(-c2ccc(F)cc2)c(=O)c1C(=O)O | 5.5% (inactive) | –
CC(C)NC(=O)N1CCCC2(CCN(C(=O)c3ccco3)CC2)C1 | – | 2.51 µM (active)
O=C(Cc1ccccc1)N/N=C/C=C/c1cccc([N+](=O)[O-])c1 | -14.8% (inactive) | –
CC1=C(C(=O)NCCN2CCN(C)CC2)C2(CCC(C)CC2)OC1=O (stereo unspecified) | 2.54% (inactive) | –
Cn1c(=O)c(-c2ccc(Cl)cc2)nc2cnc(OCc3ccccc3)nc21 | 7.5% (inactive) | –
N=C(N)SCC(=O)O | -6.02% [at 11.4 µM] (inactive) | –
N#CCSc1ncnc2c1cnn2CCO | -1.07% (inactive) | –
Cc1ccccc1-n1nc2c(c1NC(=O)c1c(-c3ccccc3Cl)noc1C)CSC2 | 0.2% (inactive) | –
COc1cccc(-c2nnc3n2N=C(C(C)(C)C)CS3)c1 | -19% (inactive) | –
Cc1ccc(N(C(=O)c2csnn2)C(C(=O)NC(C)(C)C)c2cccs2)cc1 (stereo unspecified) | -13.7% (inactive) | –
Cc1ccc(CNC(=O)COC(=O)c2cnccn2)cc1 | 0.988% (inactive) | –
COc1ccc(Cc2nnc(NC(=O)c3ccco3)s2)cc1 | 6.69% (inactive) | –
CSc1nnc2c(n1)OC(C)N(C(=O)c1ccccc1)c1ccccc1-2 (stereo unspecified) | -6.63% (inactive) | –
Cc1ccc(OCCNC(=O)c2cncc(Br)c2)cc1C | -19.2% (inactive) | –
CC1=C/C(=N/O)C([C@H]2C=C(C)CC(C)(C)[C@@H]2O)C(C)(C)C1 (stereo partly specified) | -8.52% [at 11.4 µM] (inactive) | –
CCCCn1c(SCC(=O)N2CCCC2)nc2c1c(=O)n(C)c(=O)n2C | 0.341% (inactive) | –
Cc1ccc(Sc2cc(Cl)nc(N)n2)cc1 | 18.5% (inactive) | –
NC[C@H]1O[C@H](n2cnc3c(N)ncnc32)C[C@@H]1O | 8.01% [at 11.4 µM] (inactive) | –
Cc1ccc(OCCCC(=O)NCc2ccco2)cc1 | 7.23% (inactive) | –
CN1CCc2cc(NC(=O)Nc3cccnc3)ccc21 | – | 25.1 µM (active)

Structure (SMILES) | activity, negative = inhibition | AC50
COc1cccc(-c2cc(C(F)(F)F)nc(N3CCCCC3)n2)c1 | -11.8% (inactive) | –
CN(C)Cc1ccccc1-c1nc(N2CCOCC2)c2ccccc2n1 | – | 7.94 µM (active)
C/C(=C(/CCO)SSC[C@@H]1CCCO1)N(C=O)Cc1cnc(C)nc1N | 9.85% [at 25.6 µM] (inactive) | –
COC(=O)c1ccc(/C=N\NC(=O)c2ccc(C)cc2Cl)cc1 | 7.06% (inactive) | –
O=C(O)c1ccc(CNCc2ccccc2)cc1 | 8.97% [at 11.4 µM] (inactive) | –
COc1ccccc1-c1nc(NCCNC(C)=O)c2ccccc2n1 | – | 6.31 µM (active)
CCc1cc2c(Sc3nc4ccccc4s3)ncnc2s1 | -1.72% (inactive) | –
CNc1ncnc2ccc(-c3ccccc3C#N)cc12 | -7.51% (inactive) | –
CCN1C(=O)[C@H]2[C@H]3[C@H](O)[C@H](O)C/C(=N/OCC(C)C)[C@@H]3CC[C@@H]2C1=O | 8.5% [at 11.4 µM] (inactive) | –
CN(C)C(=O)CCc1nc(-c2ccc(C(C)(C)C)cc2)no1 | 6.51% (inactive) | –
CCCC[C@@H]1C[C@H]1C(NC(=O)c1cccs1)c1ccc(-c2ccccc2)cc1 (stereo partly specified) | 4.23% (inactive) | –
O=C1CCCN1CC(O)CS(=O)(=O)c1ccccc1 (stereo unspecified) | – | inactive
N#CCCn1c(=O)c(-c2ccccc2)nc2cnc(OCc3ccccc3)nc21 | 0.297% (inactive) | –
C[C@@H]1OC2C3=C(C(=O)[C@H]4O[C@@H]4[C@H]3O)[C@@H]1[C@H]1[C@H](C)OC=C3[C@H](O)[C@H]4O[C@H]4/C(=N\OCc4ccccc4)[C@@]321 | 3.22% [at 11.4 µM] (inactive) | –
CCCCNC(=O)CN1C(=O)NC2(CCCc3ccccc32)C1=O (stereo unspecified) | -12.9% (inactive) | –
Nc1ncnc2c([C@@H]3O[C@@H](CO)[C@H](O)[C@@H]3O)nsc12 | -0.815% [at 11.4 µM] (inactive) | –
N[C@]1(C(=O)O)CCc2cc(P(=O)(O)O)ccc21 | 12.2% (inactive) | –
CC(C)C(=O)Nc1ccc(C(=O)NNC(=O)CCCOc2ccc(Cl)cc2Cl)cc1 | -9.88% (inactive) | –
CO/N=C/c1ccc(N2CCN(C(=O)c3ccc(Cl)cc3Cl)CC2)c([N+](=O)[O-])c1 | -12.7% (inactive) | –
COc1ccc(NC(=O)c2cccs2)c([N+](=O)[O-])c1 | -10% (inactive) | –
COc1ccc(C(=O)N2CCC3(CCCN(Cc4ccccc4)C3)CC2)cc1 | – | 7.94 µM (active)
O=C(NC1CCCC1)c1cccnc1N1CCCCCC1 | 11.3% (inactive) | –
COCC(=O)N1CCC[C@@]2(CCN(Cc3ccc(C#N)cc3)C2)C1 | -8.83% (inactive) | –
O=C(O)c1ccccc1C(=O)NCc1ccc(F)cc1 | -19.2% (inactive) | –

Structure (SMILES) | activity, negative = inhibition | AC50
CCC/C=C(\CCC)C(NS(=O)(=O)c1ccc(Cl)cc1)c1ccc(C(=O)OC)cc1 (stereo unspecified) | -8.65% (inactive) | –
Clc1ccc(CC[C@H](Cn2ccnc2)Sc2c(Cl)cccc2Cl)cc1 | – | 1.26 µM (active)
COc1cc2c(cc1OC)C(C(=O)N1CCN(c3ccccn3)CC1)C(c1cccs1)N(C)C2=O (stereo unspecified) | -6.69% (inactive) | –
c1ccc(C2=NN[C@@H]3c4ccccc4-c4ccccc4N3C2)cc1 | -17.6% [at 11.4 µM] (inactive) | –
O=C(Nc1nc(-c2ccccc2)cs1)c1ccc(Br)o1 | -26.9% (inactive) | –
O=C(COc1cccc2ccccc12)N1c2ccccc2CCc2ccccc21 | -6.12% (inactive) | –
CCNc1ncc2nc(-c3ccccc3)c(=O)n(CCC#N)c2n1 | – | 0.501 µM (active)
CCCCc1nc(SCC(=O)Nc2ncccn2)n[nH]1 | 12.4% (inactive) | –
Clc1cccc(Cl)c1NC1=NCCN1 | – | 10 µM (active)
Cc1cccc(C)c1NC(=S)NC(=O)CCc1ccccc1 | -13.9% (inactive) | –
O=C(Cn1ccc2ccccc2c1=O)N1CCN(c2cccc(Cl)c2)CC1 | 0.16% (inactive) | –
CCc1ccc(-c2csc(NC(=O)C3CCCO3)c2C(=O)OC(C)C)cc1 (stereo unspecified) | -13.9% (inactive) | –
O=C(Nc1ccc2ncccc2c1)Nc1ccc2ncccc2c1 | -10.5% [at 11.4 µM] (inactive) | –
O=C(CSc1nc2nc(-c3cccs3)cc(C(F)(F)F)c2c(=O)[nH]1)NCc1ccco1 | – | inactive
CN(C)c1ccc(-c2ccc3ncnc(-n4ccnc4)c3c2)cc1 | – | 20 µM (active)
Cn1c(N)c(N=Nc2ccc(S(N)(=O)=O)cc2)c(=O)n(C)c1=O | 5.11% [at 11.4 µM] (inactive) | –
Cc1cc2cc(C)c3nnc(SCC(=O)NCc4ccc5c(c4)OCO5)n3c2cc1C | – | 17.8 µM (active)
COc1cc(/C=N/NC(=O)c2cccnc2)ccc1OC(=O)c1ccco1 | -4.37% (inactive) | –
O=C1C[C@@H](O)[C@@H](O)[C@H]2[C@@H]3C(=O)N(Cc4ccc5c(c4)OCO5)C(=O)[C@@H]3CC[C@H]12 | 14% [at 11.4 µM] (inactive) and -16.6% [at 11.4 µM] (inactive) | –
O=C(COc1ccccc1Cl)NC(=S)Nc1cccc(NC(=O)c2ccccc2Cl)c1 | 14.4% (inactive) | –
O=C(c1ccccc1)c1ccc(OCCn2cnc3ccccc3c2=O)cc1 | -15.1% (inactive) | –
CC[C@](N)(CCC(=O)O)C(=O)O | -1.06% (inactive) | –
CO[C@@H]1/C=C\CC(=O)N[C@@H](C)C(=O)OC[C@H](NS(=O)(=O)c2ccc(C)cc2)[C@H](C)/C=C\CC(=O)OC[C@H]1C | -18.7% [at 11.4 µM] (inactive) | –
C/C=C1\C(=O)C[C@@H]2[C@@H]3CCC4=CC(=O)CC[C@@]4(C)[C@H]3CC[C@@]12C | 0.669% (inactive) | –

Source: PubChem BioAssay AID1851 (National Center for Advancing Translational Sciences (NCATS), 2009)
